# Test results: PubChem BioAssay (NCI)
# Where “and” joins values, the source holds several entries; their conditions need not be identical. Equal entries are not always repeated. This is part of a sample that, as a whole, favours compounds with a hit. Of some 83,000 tested, about 20% had one in any assay.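 Growth was measured after 48 h exposure to one concentration of compound in 96-well plates. Values under 10 count as active.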 Values without a mark were called inactive. Calls of active or inactive are those of the source.
# Tested on: SK-OV-3 ovarian
# Experiment: NCI-60 one-dose screen, 48 h (100 = growth as untreated, 0 = no growth, -100 = all killed)
# Conditions: 10 µM
# Method: Growth inhibition of the SK-OV-3 human tumor cell line is measured as a screen for anti-cancer activity. Cells are grown in 96 well plates and exposed to the test compound for 48 hours. Compounds are tested at a single concentration, which is 10^-5 M for most compounds. The reported endpoint is percent growth (GI% or GIPRCNT), where numbers from 0 - 100% represent growth inhibition, and numbers from -100% - 0 represent cell death. For example, a value of 40 represents 60% growth inhibition. A value of 0 means no net growth occurred over the course of the experiment. A value of -40 indicates 40% of cells at the beginning of the experiment died by the end of the experiment. A value of -100 means all cells are dead at the end of the experiment.
# NCI-60 Human Tumor Cell Lines Screen was performed using the standard one-dose NCI protocol, which is described in more detail at https://dtp.cancer.gov/discovery_development/nci-60/default.htm.
# Compounds with GIPRCNT values below 10 were considered active. Activity score was based on GIPRCNT using the following formula: […]
# Score is 0 for GIPRCNT values of 100 or above, 50 for GIPRCNT values of 0, and 100 for GIPRCNT values of -100.
row,SMILES,growth
1,CC1(C)OB(c2ccc(Cn3cc(F)c(=O)[nH]c3=O)cc2)OC1(C)C,114%
2,CNC(=O)c1cc(Oc2ccc(CC(=O)Nc3cc(C(C)(C)C)nn3C)cc2)ccn1,71.8%

# Same assay, conditions: 10 µM unless noted
row,SMILES,growth
1,CC1CCCC(=O)O1 (stereo not given),98% and 110%
2,O=[N+]([O-])c1ccccc1/C=N\Nc1ccccc1,90.6% and 93.7%
3,Nc1ccccc1SC1CC(=O)N(c2cccc3ccccc23)C1=O (stereo not given),88.6%
4,COc1ccc2nc(Cl)cc(C)c2c1,107% and 124%
5,NC(=S)N/N=C(\c1ccc(Br)cc1)C1CC1,105% and 97%
6,O=C1OC(Oc2ccc(Br)cc2)(c2ccccc2)c2ccccc21 (stereo not given),96.1% and 110%
7,O=S1(=O)CC(Br)C(Br)C1 (stereo not given),105% and 110%
8,CCN(CC)C(=O)c1cccnc1,109%
9,COc1c(/C(C)=N/N=c2sc(C(C)=O)nn2-c2ccc(Cl)cc2)c(Oc2ccccc2)c(OC)c2occc12,137% and 107%
10,O=C(/C=C/c1ccccn1)c1ccccc1O,111% and 113%
11,CN1CCN(CCC=C2c3ccccc3Sc3ccc(S(=O)(=O)N(C)C)cc32)CC1,87.7% and 96.7%
12,COC(=O)[C@H]1CCCN1C(=O)C1CCCN1C(=O)[C@@H](Cc1ccccc1)NC(=S)Nc1cc(C(F)(F)F)cc(C(F)(F)F)c1 (stereo not given in full),128% and 109%
13,CN(C)c1ccc(C(=C2C=CC(=[N+](C)C)C=C2)c2ccccc2Cl)cc1,-38.7% (active) and -32.4% (active)
14,Cn1c(=O)c2[nH]c(CCCCCCCCc3nc4ccccc4[nH]3)nc2n(C)c1=O,95.4% and 94%
15,O=C1C2=C(C(=O)c3ccccc31)C(O)(S(=O)(=O)O)C(O)(S(=O)(=O)O)C1N=CC=CC21 (stereo not given),44.8% and 20.9%
16,COC(=O)/C=C/c1cc(O)c2c(c1)C(C(=O)OC)C(c1ccc(O)c(O)c1)O2 (stereo not given),43.1% and 29.2%
17,CC(=O)Nc1ccc(O)cc1,114% and 115% and 91.5%
18,OC(COc1cccc2ccccc12)CN1CCN(c2ccc(Cl)cc2)CC1 (stereo not given),88.8% and 100%

row,SMILES,growth
1,Nc1n[nH]c(=S)n1-c1ccc(Cl)cc1,102%
2,Nc1ccccc1Nc1ccccc1,114% and 106%
3,O=C(N/N=C/c1ccccc1)N/N=C/c1ccccc1,106% and 111%
4,Cc1ccc(S(=O)(=O)Nc2nc3ccccc3nc2Nc2ccc3nsnc3c2)cc1,30.1% and 69.2%
5,S=C1SCN(Cc2ccccc2)CN1Cc1ccccc1,103%
6,CCN(CC)CCOc1ccc(/C=N/Nc2nc3c([nH]2)c(=O)n(C)c(=O)n3C)cc1,106% and 107%
7,Cc1ccc(-c2noc(C)n2)cc1,112%
8,COc1cc(C(=O)N/N=C/c2ccc(N(C)C)cc2)cc(OC)c1OC,10.9%
9,CC(/C=N/N1C(=O)c2ccccc2C1=O)c1ccccc1 (stereo not given),108%
10,CNC(=O)c1cccc(-c2ccc3c(N4CCOC[C@@H]4C)nc(N4CCOC[C@@H]4C)nc3n2)c1,-23% (active) and -36.9% (active)
11,O=C(N/N=C/c1cccc2ccccc12)C1CC1,108% and 117%
12,N=C1N=C(N)CS1,109%
13,Oc1c(CN2CCCCC2)ccc2cccnc12,54.5% and 50.8%
14,COc1ccc(CCN(C)CCCC(C#N)(c2ccc(OC)c(OC)c2)C(C)C)cc1OC (stereo not given),101% and 98.3% and 97.9%
15,CCCCCn1sc(=O)n(Cc2ccc(CNC(=O)C(C)c3ccc(CC(C)C)cc3)cc2)c1=O (stereo not given),97.1% and 70.2%
16,CC(C)(C)c1ccc(O)c(CNC2CCCCC2)c1,108% and 97.8%
17,CNc1ccc2nc3ccc(=[N+](C)C)cc-3sc2c1,35.2% and 18.6%
18,CN(C)c1ccc2nc3ccc(N)cc3[n+](-c3ccccc3)c2c1,74.1% and 30.9%

# Same assay, conditions: 30 µM
row,SMILES,growth
1,CNC(=O)c1cc(Oc2ccc(CC(=O)Nc3cc(C(C)(C)C)nn3C)cc2)ccn1,94.4%

# Same assay, conditions: 50 µM
row,SMILES,growth
1,CC1(C)OB(c2ccc(Cn3cc(F)c(=O)[nH]c3=O)cc2)OC1(C)C,69%
